The subject of experiment [1] is XIP peptide (Xip251-270) binding. The experiment in a line: XIP fragment 251-270 binding compounds – biochemical, small-molecule microarray, fluorescence 635/667 nm, 0.1 µg/mL protein, primary screen (AID 1182). The settings on record: fluorescent protein binding, 635 nm, higher = more signal, called active from +8 up or from −8 down.
The test system of a further experiment is XIP peptide (Xip251-270). The experiment in a line: compounds binding XIP fragment 251-270 – biochemical, small-molecule microarray, fluorescence 635/667 nm, 0.5 µg/mL protein, primary screen (AID 1183). Conditions: fluorescence 635 nm, higher = more signal.
A short description of experiment [2]: blood-stage malaria parasite viability loss – strain 3D7, DAPI fluorescence, 100 nL, primary screen (AID 1184).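 Also: parasites grown inside human red blood cells in medium with human serum.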 The settings on record: P. falciparum 3D7 growth, 3 d, higher = more signal.
The target in experiment [3] is Homeobox protein Hox-A13 (Mus musculus) (UniProt Q62424). The experiment in a line: disruptors of Hoxa13 oligonucleotide interaction – biochemical, fluorescence polarization, labeled oligonucleotide, primary screen (AID 1185). The settings on record: Hoxa13:DNA binding, 15 min, higher = more signal, called active from +8 up or from −8 down. A general note: Polarisation of emitted light reports the rotation of a fluorescent probe.

The nature of experiment [4]: blockers of DNA damage checkpoint Chk1 activation – imaging, HeLa, hydroxyurea, phospho-Chk1 antibody, percent positive cells, primary screen (AID 1186). The settings on record: hydroxyurea-induced phospho-Chk1 immunofluorescence imaging, higher = more signal.
A short description of experiment [5]: blockers of DNA damage checkpoint Chk1 activation – imaging, HeLa, hydroxyurea, phospho-Chk1 nuclear intensity, primary screen (AID 1187). The settings on record: hydroxyurea-induced phospho-Chk1 immunofluorescence imaging, higher = more signal.

Calls of active or inactive are those of the source. Unless noted, no rule for the calls is given here.

Chain of Homeobox protein Hox-A13 (Mus musculus) (Q62424 whole entry, looked up): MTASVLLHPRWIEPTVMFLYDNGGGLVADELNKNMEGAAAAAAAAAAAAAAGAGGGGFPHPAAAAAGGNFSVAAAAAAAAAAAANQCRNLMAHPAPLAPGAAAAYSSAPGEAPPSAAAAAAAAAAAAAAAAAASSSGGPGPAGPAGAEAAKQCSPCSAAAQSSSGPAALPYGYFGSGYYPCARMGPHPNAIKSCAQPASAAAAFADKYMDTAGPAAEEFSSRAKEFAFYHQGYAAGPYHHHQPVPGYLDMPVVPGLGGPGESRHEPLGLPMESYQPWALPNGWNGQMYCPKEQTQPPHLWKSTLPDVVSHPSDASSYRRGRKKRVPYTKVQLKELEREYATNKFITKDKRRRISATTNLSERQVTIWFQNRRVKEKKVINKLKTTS

On to `CC1(C)C2C=C(C(O)C3C=CC4C(=O)NC(=O)C4N3Nc3ccc(Cl)cc3Cl)C[C@@H]1C2` (some centres not stated), for which the composite z-score in experiment [1] is 1.15 (inactive); in the experiment on XIP peptide (Xip251-270) it was 0.231. Further, the z-score is 0.665 in experiment [2], -4.45 (inactive) in experiment [3], 0.955 (inactive) in experiment [4] and 0.327 (inactive) in experiment [5].
In the case of `C=C[C@H](OC)[C@@H](OC(=O)Nc1ccc(OC)cc1)c1ccc(O)c(F)c1`, the results for the composite z-score (in experiment [1]; in the experiment with XIP peptide (Xip251-270)) were -0.0346 (inactive) and -0.893, respectively. The z-score in experiment [2] was -0.343; in experiment [3], -3.1 (inactive); in experiment [4], 0.495 (inactive); in experiment [5], 0.76 (inactive).
Turning to `CCCCCCc1nc(-c2cc(C)c(OC)c(C)c2)cc2c1[Si](C(C)C)(C(C)C)OC2`, the composite z-score in experiment [1] is -0.267 (inactive); in the experiment on XIP peptide (Xip251-270), -0.191. Moreover, the z-score is -2.34 in experiment [2], -0.772 (inactive) in experiment [3], -0.157 (inactive) in experiment [4] and -0.188 (inactive) in experiment [5].
Take `O=C1c2ccccc2[C@](Cc2ccccc2I)(C(=O)NCCN2CCOCC2)[C@H](c2ccc(CO)cc2)N1C1CCCCC1`: the results for the composite z-score (in experiment [1]; in the experiment with XIP peptide (Xip251-270)) were 0.45 (inactive) and 0.652, respectively. Also, the z-score was -1.79 in experiment [2], -5.61 (inactive) in experiment [3], 0.16 (inactive) in experiment [4] and -6.65 (inactive) in experiment [5].
For `C=CCOC(=O)[C@H]1[C@@H]2C(=O)O[C@@H](c3ccccc3)[C@@H](c3ccccc3)N2[C@@H](c2ccc(OCCOC(=O)[C@@H]3C[C@@H]4C(=O)N[C@@H](CCCCNC(C)=O)C(=O)N4[C@@H]3c3ccc(O)cc3)cc2)[C@]12C(=O)Nc1ccccc12`, the results for the composite z-score (in experiment [1]; in the experiment on XIP peptide (Xip251-270)) were 2.75 (inactive) and 0.818, respectively. Further, the z-score in experiment [2] was -1.8; in experiment [3] it was -1.89 (inactive); in experiment [4], -0.731 (inactive); in experiment [5] it was 0.21 (inactive).
Take `COc1ccc(-c2cc3c(c(-c4ccc(Oc5ccccc5)cc4)n2)[Si](C(C)C)(C(C)C)OC3)cn1`: the figures for the composite z-score (in experiment [1]; with XIP peptide (Xip251-270)) were -0.0527 (inactive) and 0.0792, respectively. For the same compound, the z-score was -1.34 in experiment [2], -1.79 (inactive) in experiment [3], -0.265 (inactive) in experiment [4] and 0.0655 (inactive) in experiment [5].
With `COc1ccc(C#Cc2ccc3c(c2)[C@]2(C(=O)N3)[C@H](C(=O)NC[C@H](O)c3ccccc3)[C@H]3C(=O)O[C@H](c4ccccc4)[C@H](c4ccccc4)N3[C@@H]2c2ccc(O)cc2)cc1`, the composite z-score in experiment [1] is 0.627 (inactive); with XIP peptide (Xip251-270), 0.624. For the same compound, the z-score in experiment [2] is -0.0029; in experiment [3], -0.752 (inactive); in experiment [4], -0.371 (inactive); in experiment [5] it was -0.628 (inactive).
In the case of `COCCOC(=O)N1C(=O)[C@@]2(c3cc(C#CCNC(N)=O)ccc31)[C@H](C(=O)N1CCN(c3ncccn3)CC1)[C@H]1C(=O)O[C@H](c3ccccc3)[C@H](c3ccccc3)N1[C@@H]2c1ccc(OCCO)cc1`, the composite z-score in experiment [1] is 0.0897 (inactive); in the experiment with XIP peptide (Xip251-270) it was 0.697. For the same compound, the z-score in experiment [2] is -0.939; in experiment [3], 0.245 (inactive); in experiment [4], 0.138 (inactive); in experiment [5], 0.0943 (inactive).
For `COc1cc2c(cc1O)C(C1CC1)N(Cc1sc3ccccc3c1Cl)CC2` (configuration not stated), the composite z-score in experiment [1] was 0.275 (inactive); in the experiment on XIP peptide (Xip251-270) it was 0.637. Besides, the z-score was -1.23 in experiment [2], -2.44 (inactive) in experiment [3], -0.147 (inactive) in experiment [4] and 0.302 (inactive) in experiment [5].
For the compound `C=CCOC(=O)[C@H]1[C@@H]2C(=O)O[C@@H](c3ccccc3)[C@@H](c3ccccc3)N2[C@@H](c2ccc(OCCOC(=O)[C@@H]3C[C@@H]4C(=O)N[C@@H](CC(C)C)C(=O)N4[C@@H]3c3ccc(O)cc3)cc2)[C@]12C(=O)Nc1ccccc12`, the values for the composite z-score (in experiment [1]; in the experiment on XIP peptide (Xip251-270)) were 1.25 (inactive) and 0.802, respectively. For the same compound, the z-score was -1.66 in experiment [2], -0.596 (inactive) in experiment [3], 0.659 (inactive) in experiment [4] and 0.991 (inactive) in experiment [5].
Take `COc1cc2c(cc1O)C(c1cccs1)N(C)CC2` (configuration not stated): the values for the composite z-score (in experiment [1]; with XIP peptide (Xip251-270)) were -0.721 (inactive) and 0.594, respectively. The z-score is -1.12 in experiment [2], -3.91 (inactive) in experiment [3], -0.428 (inactive) in experiment [4] and -0.628 (inactive) in experiment [5].
Take `COc1ccc([Si](C)(C)[C@@H]2[C@@H](CCO)O[C@]3(C(=O)N(Cc4ccc(N(C=O)c5ccccc5)cc4)c4ccccc43)[C@H]2C)cc1`: the composite z-score in experiment [1] is -0.0075 (inactive); in the experiment with XIP peptide (Xip251-270), -0.0404. Further, the z-score is -2.7 in experiment [2], -1.54 (inactive) in experiment [3], -1.27 (inactive) in experiment [4] and -1.31 (inactive) in experiment [5].
Take `COCCOC(=O)N1C(=O)[C@@]2(c3cc(C#CCNC(N)=O)ccc31)[C@H](C(=O)Nc1nc3ccccc3s1)[C@H]1C(=O)O[C@H](c3ccccc3)[C@H](c3ccccc3)N1[C@@H]2c1ccc(OCCO)cc1`: the composite z-score in experiment [1] is 0.113 (inactive); in the experiment with XIP peptide (Xip251-270) it was -0.221. The z-score in experiment [2] was 0.764; in experiment [3] it was 0.886 (inactive); in experiment [4], -0.0719 (inactive); in experiment [5] it was -0.0419 (inactive).
`C=CCNC(=O)[C@@H]1[C@H]2C(=O)O[C@H](c3ccccc3)[C@H](c3ccccc3)N2[C@H](c2ccc(O)cc2)[C@@]12C(=O)Nc1ccc(C#CCNC(N)=O)cc12`: the composite z-score was 0.33 (inactive) in experiment [1] and 0.0915 with XIP peptide (Xip251-270). Also, the z-score is -0.1 in experiment [2], -3.36 (inactive) in experiment [3], -0.0873 (inactive) in experiment [4] and -0.0078 (inactive) in experiment [5].
With `CCOC(=O)C[C@H]1[C@H](OC(=O)c2ccc(C(=O)c3ccccc3)cc2)[C@@H](NC(=O)c2ccccc2)c2cc(OCCCO)ccc2N1C(=O)Cc1ccc(OC)cc1`, the composite z-score is -0.0614 (inactive) in experiment [1] and 0.511 in the experiment on XIP peptide (Xip251-270). For the same compound, the z-score in experiment [2] was 0.4; in experiment [3], -1.99 (inactive); in experiment [4], 0.119 (inactive); in experiment [5], 0.134 (inactive).
Regarding `CC1CC/C=C\[C@H]2OC34C=CCN(C(C)(C)C)C(=O)[C@H]3N(C(C)CO)C(=O)[C@@H]4C2C(=O)O1` (some centres not stated), the composite z-score in experiment [1] is -0.323 (inactive); with XIP peptide (Xip251-270), -1.08. Besides, the z-score in experiment [2] is 0.0549; in experiment [3] it was -5.51 (inactive); in experiment [4], 0.714 (inactive); in experiment [5] it was -0.0558 (inactive).
For the compound `NC(=O)[C@@H]1[C@H]2C(=O)O[C@H](c3ccccc3)[C@H](c3ccccc3)N2[C@H](c2ccc(O)cc2)[C@@]12C(=O)Nc1ccccc12`, the composite z-score in experiment [1] is 0.138 (inactive); in the experiment on XIP peptide (Xip251-270), 0.507. Moreover, the z-score was -1.28 in experiment [2], -5.09 (inactive) in experiment [3], -0.0838 (inactive) in experiment [4] and -0.0447 (inactive) in experiment [5].
On to `NC(=O)NCC#Cc1ccc2c(c1)[C@]1(C(=O)N2)[C@H](C(N)=O)[C@H]2C(=O)O[C@H](c3ccccc3)[C@H](c3ccccc3)N2[C@@H]1c1ccc(O)cc1`, for which the composite z-score in experiment [1] is 1.49 (inactive); in the experiment with XIP peptide (Xip251-270), 0.109. Also, the z-score is -0.19 in experiment [2], -5.36 (inactive) in experiment [3], 0.0619 (inactive) in experiment [4] and 0.044 (inactive) in experiment [5].
With `O=C1NC(=O)C2C1C=CC(C(O)c1cccs1)N2Nc1ccc(Cl)cc1Cl` (configuration not stated), the composite z-score in experiment [1] was 0.228 (inactive); with XIP peptide (Xip251-270) it was 0.554. In addition, the z-score in experiment [2] is -0.335; in experiment [3], -4.05 (inactive); in experiment [4], -0.266 (inactive); in experiment [5] it was -0.45 (inactive).
On to `Cc1ccc(S[C@]2(C(=O)O)CC(=O)N(C(C)C)[C@@H]2c2ccc(CO)cc2I)cc1`, for which the composite z-score in experiment [1] is 0.534 (inactive); in the experiment with XIP peptide (Xip251-270), 0.837. Moreover, the z-score in experiment [2] is 0.14; in experiment [3] it was -3.85 (inactive); in experiment [4] it was -0.366 (inactive); in experiment [5], 0.0562 (inactive).
`C[C@H]1C2[C@H](Cc3ccccc3)NC(=O)[C@]23C(=O)N[C@H](Cc2ccccc2)C(=O)N2CCC[C@H]2C(=O)NC/C=C\C/C=C/C3[C@@H]2O[C@]12C` (some centres not stated): the composite z-score in experiment [1] was 0.297 (inactive); with XIP peptide (Xip251-270), 0.192. The z-score in experiment [2] is -0.227; in experiment [3], -6.27 (inactive); in experiment [4], -0.291 (inactive); in experiment [5], -0.104 (inactive).
Consider `COCCOC(=O)N1C(=O)[C@@]2(c3ccccc31)[C@H](c1ccccc1OCCO)N1[C@H](c3ccccc3)[C@H](c3ccccc3)OC(=O)[C@H]1[C@@H]2C(=O)N1CCN(c2ncccn2)CC1`, for which the composite z-score in experiment [1] is 1.04 (inactive); in the experiment on XIP peptide (Xip251-270), 0.799. For the same compound, the z-score in experiment [2] is -2.2; in experiment [3], -1.99 (inactive); in experiment [4], 0.0172 (inactive); in experiment [5] it was 0.0629 (inactive).

The values above are taken from PubChem BioAssay.
